Screening results: PubChem, National Center for Advancing Translational Sciences (NCATS)
Pf growth 48h: Primary qHTS for delayed death inhibitors of the malarial parasite plastid, 48 hour incubation. P. falciparum luciferase growth in erythrocytes, 48 h. Potency, µM (titrated, usually from 28.7 µM), most hits filed as inhibitors. 310,000 tested, 5.9% active
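Luciferase-expressing parasites in RBCs, 2% Hct / 0.1% parasitemia final; RPMI 1640 + 0.5% Albumax; 37 C, 5% CO2, one generation; luminescence read-out, lower signal = inhibition.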
Pf growth 96h: Primary qHTS for delayed death inhibitors of the malarial parasite plastid, 96 hour incubation; P. falciparum luciferase reporter growth, 96 h; Potency, µM (highest dose often 28.7 µM), most hits filed as inhibitors; 320,000 tested, 6.9% active; AID 504834, 2011
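Cell-based qHTS: luciferase-tagged P. falciparum in erythrocytes (2% hematocrit, 0.05% parasitemia final) incubated with compounds for 96 hours, 37 C, 5% CO2; luciferase detection reagent then added and luminescence measured.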
Shiga inhibitor: A qHTS for Small Molecule Inhibitors of Shiga Toxin | inhibition, % at 38.7 µM | 290,000 tested, 9.2% active | Vero cells, Shiga toxin protein synthesis inhibition reporter | AID 2315, 2010; in the data active = inhibition mostly above about 28%, no sharp cut-off; inactive = mostly below about 43%
Cycloheximide cs: Cycloheximide Counterscreen for Small Molecule Inhibitors of Shiga Toxin; cell reporter, cycloheximide protein synthesis inhibition counterscreen; max response, %; 300,000 tested, 12% active; in the data active = max response mostly above about 13%, no sharp cut-off; inactive = mostly below about 14%; also: read at 38.3 µM for the half of the compounds with a filed dose
HCMV antiviral: qHTS Assay for inhibitors of the human cytomegalovirus (HCMV); activity change, negative = inhibition, % at 57.5 µM; HFF cells, HCMV-luciferase reporter, 72 h; active compounds read low; AID 1259415, 2018; 410,000 tested, 4.5% active; in the data active = activity change below about -60%; inconclusive = no clear call, values can overlap the other calls; inactive = above about -39%
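Luciferase read-out from HCMV-luciferase-infected HFFs (MOI 1 PFU/cell) 72 h post infection at 37C; compounds added after 16 h cell attachment; activity normalized between buffer-only basal and Salinomycin (10uM) inhibitor controls.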
Large screens that a line does not name were inactive. A selection: hits, their analogues and other compounds. The true share with any hit is near 20%. Unless noted, calls follow the shape of the dose curve; as a rule, active = well fitted inhibition curve with a large enough effect; inconclusive = small, poorly fitted or top-dose-only effect, or another doubt; inactive = no such curve, though single readings can be large or run the other way.

C=CCSc1nc2sc3c(c2c(=O)n1-c1ccc(C)cc1)CCN(C)C3	Pf growth 48h 3.7µM, Pf growth 96h 1.5µM
O=C(COC(=O)c1ccc(F)cc1F)NCCC1=CCCCC1	none (no result: Shiga inhibitor, Cycloheximide cs)
C/C=C/c1ccc(OCC(=O)Nc2cc(Cl)ccc2-n2cncn2)c(OC)c1	Pf growth 48h inconclusive, Pf growth 96h 11.7µM (no result: Shiga inhibitor, Cycloheximide cs)
O=C(CSc1nc(C2CCCCC2)nc2ccccc12)NCc1ccc2c(c1)OCO2	HCMV antiviral inconclusive
CCc1ccc2c(c1)NC(c1cccs1)=NC(c1ccc(F)cc1)=N2	none (no result: Pf growth 48h, Pf growth 96h, Shiga inhibitor, Cycloheximide cs)
COc1cc(C(=O)Nc2cc(C)ccn2)cc(OC)c1OC	none
CCN(CC)c1ccc(S(=O)(=O)N(CC)CC)cc1NC(=O)C1CCCC1	Pf growth 48h 15µM, Pf growth 96h inconclusive
Cc1ccc(SCC(=O)Nc2ccc(N3CCN(C)CC3)c(F)c2)cc1	Shiga inhibitor 90, Cycloheximide cs 48
COc1cccc(CN2CCCN(CC(=O)Nc3ccc4c(c3)OCCO4)S2(=O)=O)c1	none (no result: Pf growth 48h, Pf growth 96h, Shiga inhibitor, Cycloheximide cs)
CCCCCCCCSc1nnc(-c2ccc(OC)cc2)o1	none (no result: Pf growth 48h)
COCCN1Cc2cccc(C(=O)Nc3ccc4c(c3)OCCO4)c2C1=O	Shiga inhibitor 65, Cycloheximide cs 31 (no result: Pf growth 48h)
Cc1nc(Nc2ncc(C(=O)Nc3c(C)cccc3Cl)s2)cc(N2CCN(CCO)CC2)n1	Pf growth 48h 9.5µM, Pf growth 96h 7.6µM (no result: Shiga inhibitor, Cycloheximide cs, HCMV antiviral)
COc1ccc(NC(=O)C2=C(C)Nc3ncnn3C2c2sccc2C)cc1 (centres undefined)	none (no result: Pf growth 48h, Pf growth 96h, Shiga inhibitor, Cycloheximide cs)
Cc1ccc(C(=O)NCC(=O)OCC(=O)c2cc(C)n(Cc3ccco3)c2C)cc1	none
Cc1cc(NC2CCCCC2)nc2ccccc12	Pf growth 48h inconclusive
O=C(CCCCCn1c(=O)[nH]c2ccsc2c1=O)NCc1ccccc1	none (no result: Pf growth 48h, Pf growth 96h, Shiga inhibitor, Cycloheximide cs)
Cc1ccc(NCN2C(=O)c3ccccc3C2=O)cc1Cl	none (no result: Pf growth 48h, Pf growth 96h, Shiga inhibitor, Cycloheximide cs)
COc1ccc(CCNC(=S)c2ccccc2)cc1OC	Pf growth 48h 4.7µM, Pf growth 96h 5.2µM, HCMV antiviral inconclusive
O=S(=O)(O)c1ccc(N=Nc2ccccc2)cc1	none
O=C(NC(=S)Nc1ccccc1F)c1ccc(Br)o1	Shiga inhibitor 123.9, Cycloheximide cs 32.9, HCMV antiviral inconclusive
Cc1nc2cc(NC(=O)c3cccc(S(C)(=O)=O)c3)ccc2o1	Cycloheximide cs 12.8
O=C(Nc1cccnc1)c1cnn2cccnc12	Pf growth 96h inconclusive
COc1ccc([C@H]2C[C@H](O)[C@@H](n3cc(COC(=O)c4ccccc4)nn3)CN2C(=O)C2CCCCC2)cc1	HCMV antiviral -83 (no result: Pf growth 48h, Pf growth 96h, Shiga inhibitor, Cycloheximide cs)
N#CCCN(Cc1cccnc1)C(=S)Nc1ccccc1Cl	none
COc1ccc(NC(=O)c2csc(C)c2)cc1OC	Shiga inhibitor 30, Cycloheximide cs 25
COc1cc(C)ccc1OCc1cc(C(=O)N(Cc2nccn2C)C(C)C)no1	Pf growth 96h inconclusive, Shiga inhibitor 87, Cycloheximide cs 73
N#C/C(=C\c1ccc(N2CCCC2)c([N+](=O)[O-])c1)c1nc2ccccc2[nH]1	Pf growth 48h inconclusive, Shiga inhibitor 112, Cycloheximide cs 50
CC(C(N)=O)N1CC(c2ccccc2)CC1=O (centres undefined)	none
COc1cc(C2C(C#N)=C(N)Oc3cc4c(cc32)OCO4)cc(OC)c1OC (centres undefined)	Pf growth 48h inconclusive, Pf growth 96h inconclusive, HCMV antiviral -86
COc1ccc(-c2csc(NC(=O)c3ccc(S(=O)(=O)N4CCc5ccccc5C4)cc3)n2)c(OC)c1	Pf growth 96h inconclusive, HCMV antiviral inconclusive
CN1CCN(S(=O)(=O)c2cccc(C(=O)NC3(C)CCS(=O)(=O)C3)c2)CC1 (centres undefined)	Pf growth 48h inconclusive, Pf growth 96h inconclusive (no result: Shiga inhibitor, Cycloheximide cs)
CCNc1nc(N2CCCC2)nc(N2CCCC2)n1	Pf growth 48h 11.7µM
Cc1ccc(C)c(NC(=S)NCc2ccc3[nH]c4c(c3c2)CCCC4)c1	Pf growth 48h 13µM, Pf growth 96h 13µM, HCMV antiviral inconclusive
O=C(NC1=C(NC2CCS(=O)(=O)C2)C(=O)c2ccccc2C1=O)c1ccccc1 (centres undefined)	Pf growth 48h 1.7µM, Pf growth 96h inconclusive, HCMV antiviral -99
CCCC(=O)Nc1cccc(-c2nc3cc(C)c(C)cc3o2)c1C	none (no result: Pf growth 48h, Pf growth 96h, Shiga inhibitor, Cycloheximide cs)
Cn1c(NC(=O)/C=C\c2ccccc2)cc(=O)n(C)c1=O	Shiga inhibitor 80, Cycloheximide cs 36
COc1ccc(/C=C(/C#N)c2cccnc2)cc1OC	Pf growth 48h inconclusive
